According to PubChem BioAssay (EPA / NIEHS):
Results filed as inconclusive are left out. Active and inactive are the calls of the source. Rule for the calls, unless noted: active = hit-call score of the fitted dose curve at least 0.9, where 1 is the maximum; inconclusive = response in the unintended direction; inactive = score below 0.9.

Key:
[1] = Tanguay_ZF_120hpf_PFIN_legacy: (Legacy) Oregon State University Tanguay Lab 120 Hour Post-fertilization zebrafish Assay for Pectoral Fin Malformation (AID 2283648);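 note: each larva judged yes or no for fin defect by brightfield with dead larvae skipped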
Summary of the method: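 Binary pectoral fin malformation call at 120 hpf by brightfield microscopy; 5D wild-type zebrafish, chorion removed at 4 hpf, one embryo per well from 6 hpf, static exposure at 28C; DMSO (0.64% final) as baseline.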

[2] = Tanguay_ZF_120hpf_CFIN_legacy: (Legacy) Oregon State University Tanguay Lab 120 Hour Post-fertilization zebrafish Assay for Caudal Fin Malformation (AID 2283649)
Summary of the method: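 Binary brightfield scoring of caudal fin defects at 120 hpf after static, light-shielded exposure at 28C from 6 hpf. Tropical 5D embryos, chorion removed with pronase at 4 hpf, final DMSO 0.64%.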

[3] = Tanguay_ZF_120hpf_PIG_legacy: (Legacy) Oregon State University Tanguay Lab 120 Hour Post-fertilization zebrafish Assay for Pigmentation Malformation (AID 2283650);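 note: dechorionated Tropical 5D zebrafish embryos exposed singly from 6 to 120 hpf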
Summary of the method: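 Brightfield scoring of pigmentation malformation at 120 hpf, recorded as binary present/absent per larva. Exposure: dechorionated 5D wild-type embryos, one per well, static from 6 hpf at 28C, final DMSO 0.64% (vol/vol). Dead embryos not scored.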

[4] = Tanguay_ZF_120hpf_SWIM_legacy: (Legacy) Oregon State University Tanguay Lab 120 Hour Post-fertilization zebrafish Assay for Swim Bladder Malformation (AID 2283654);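 note: swim bladder malformation in each larva scored yes or no under brightfield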
Summary of the method: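 Tropical 5D embryos dechorionated at 4 hpf; 1 embryo/well from 6 hpf; static, sealed, dark exposure at 28C until 120 hpf; final DMSO 0.64%; 5uM trimethyltin chloride positive control; swim bladder defect recorded yes/no; dead embryos not scored.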

[5] = Tanguay_ZF_120hpf_TRUN_legacy: (Legacy) Oregon State University Tanguay Lab 120 Hour Post-fertilization zebrafish Assay for Truncated Body (AID 2283655)
Summary of the method: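 Binary presence/absence of truncated body is recorded at 120 hpf by brightfield, with non-mortality endpoints skipped after death. Exposure is static from 6 hpf in sealed dark plates at 28C, using dechorionated wild-type zebrafish, 0.64% DMSO.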

[6] = Tanguay_ZF_120hpf_NC_legacy: (Legacy) Oregon State University Tanguay Lab 120 Hour Post-fertilization zebrafish Assay for Notochord and Tail Malformation (AID 2283656)
Summary of the method: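 Binary notochord-distortion calls, made by brightfield inspection, form the read-out; activity is fitted in the positive direction against DMSO. Exposure ran statically from 6 to 120 hpf at 28C with 0.64% DMSO.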

[7] = tested on: Thyroperoxidase (TPO), gene 54314; experiment: CCTE_Simmons_AUR_rTPO: CCTE's Amplex UltraRed Assay for Thyroperoxidase (TPO) Inhibition, Simmons Lab (AID 2283662);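 note: potency for loss of signal meaning inhibition of peroxidase activity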
Summary of the method: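 Rat thyroid microsomes (5 ug protein) with 25 uM Amplex UltraRed and 300 uM H2O2 in 200 mM phosphate buffer, 30 min at 37C in dark; fluorescence 544/590 nm. Eight concentrations, 5 nM–87.5 uM final, 0.5% DMSO, triplicate biological replicates.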

[8] = CCTE_Simmons_CellTiterGLO_HEK293T: Viability Assessment in CCTE's Assays for Thyroperoxidase (TPO) Inhibition, Simmons Lab (AID 2283665);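 for AC50: cells exposed to compound for 24 h before readout; actives reduce ATP signal below DMSO vehicle meaning cytotoxicity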
Summary of the method: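 Luminescent ATP readout (CellTiter-Glo, 20 min at room temperature) after 24 hr exposure of HEK293T cells to 5 nM–87.5 uM final compound; signal loss relative to DMSO vehicle indicated cytotoxicity; dichlone titrated as positive control.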

[9] = CCTE_Padilla_ZF_144hpf_TERATOSCORE: (Legacy) CCTE's 144 Hour Post-fertilization zebrafish Assay Teratoscore, Padilla Lab (AID 2283679; active = hit-call score of the fitted dose curve at least 0.9, where 1 is the maximum; inactive = score below 0.9;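 for AC50: zebrafish embryos with chorions exposed by immersion from 6-8 hpf to 5 dpf with daily renewal; teratogenicity score from eye scoring of death hatching and malformations at 144 hpf; higher score means more developmental defects relative to DMSO baseline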)
Summary of the method: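 Larvae scored by eye at 144 hpf for death, hatching and malformations after a day in clean Hanks'. Before that, daily-renewed exposure at 80 uM (0.4% DMSO, 26C) from roughly 6-8 hpf through 5 dpf, 4 embryos per chemical.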

[10] = STM_H9_OrnithineISnorm_perc: Stemina devTOX quickPredict H9 human embryonic stem cell (hESC)-based Assay for Ornithine (ORN) Metabolite Biomarker, Normalized (AID 2283712; active = hit-call score of the fitted dose curve at least 0.9, where 1 is the maximum; inactive = score below 0.9;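 note: ornithine released into spent medium during last day measured by mass spectrometry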)
Summary of the method: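 UPLC-HRMS readout: endogenous ornithine EIC area / 13C-ORN internal standard, then % of 0.1% DMSO median. H9 hESCs (pluripotent), 72h exposure, re-dosed with fresh media q24h; last 24-h spent media, deproteinized in 40% acetonitrile.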

[11] = STM_H9_CystineISnorm_perc: Stemina devTOX quickPredict H9 human embryonic stem cell (hESC)-based Assay for Cystine (CYSS) Metabolite Biomarker, Normalized (AID 2283713; active = hit-call score of the fitted dose curve at least 0.9, where 1 is the maximum; inactive = score below 0.9)
Summary of the method: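 UPLC-HRMS read-out: endogenous cystine peak area in spent medium, normalized to isotope-labeled internal standard and to median of 0.1% DMSO controls. Pluripotent H9 cells, 72h exposure, daily medium/compound replenishment; medium from last 24h sampled.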

[12] = STM_H9_OrnCyssISnorm_ratio: Stemina devTOX quickPredict H9 human embryonic stem cell (hESC)-based Assay for Ornithine (ORN):Cystine (CYSS) Ratio (AID 2283714)
Summary of the method: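 UPLC-HRMS of spent media: ORN/CYSS ratio of internal-standard-normalized percentages, DMSO (0.1%) baseline. Pluripotent H9 hESCs, 72h exposure, daily re-dosing with fresh media; last 24h media collected.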

[13] = Tanguay_ZF_120hpf_CIRC_legacy: (Legacy) Oregon State University Tanguay Lab 120 Hour Post-fertilization zebrafish Assay for Circulatory Malformation (AID 2283651)
Summary of the method: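 Static exposure, 6–120 hpf, 28C, sealed and dark; one dechorionated 5D embryo/well; DMSO 0.64% v/v final. Binary circulation endpoint by brightfield; dead embryos not scored.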

[14] = Tanguay_ZF_120hpf_TR_legacy: (Legacy) Oregon State University Tanguay Lab 120 Hour Post-fertilization zebrafish Assay for Touch Response (AID 2283667)
Summary of the method: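 Binary touch-response call at 120 hpf, analysed as gain of signal versus DMSO baseline. Wild-type 5D larvae, static exposure at 28C, 0.64% DMSO final; 5uM trimethyltin chloride as positive control.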

[15] = Tanguay_ZF_120hpf_ActivityScore_legacy: (Legacy) Oregon State University Tanguay Lab 120 Hour Post-fertilization zebrafish Assay Score for Activity (AID 2283742)
Summary of the method: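 Dechorionated 5D embryos, one per well, static exposure 6–120 hpf, 28C, sealed and dark; final DMSO 0.64% (vol/vol). Brightfield binary scoring of mortality plus 18 endpoints; gain-of-signal fit versus DMSO baseline.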

Measured: AC50

Nc1ccc(Nc2ccccc2)cc1
inactive: [6]
active: [1] 41.2 µM | [2] 47 µM | [3] 48.7 µM | [4] 45.6 µM | [5] 40.8 µM | [7] 3.09 µM | [8] 38.4 µM | [9] 10.1 µM | [10] 4.61 µM | [11] 2.69 µM | [12] 3.03 µM

CCOC(=O)CC(CC(=O)OCC)(OC(C)=O)C(=O)OCC
inactive: [1] | [2] | [3] | [13] | [4] | [14] | [9]

Cc1ccc(C)c(O)c1
not listed: [7] | [8] | [9] | [10] | [11] | [12]
inactive: all other assays above

CC[C@H]1OC(=O)[C@H](C)[C@@H](O[C@H]2C[C@@](C)(OC)[C@@H](O)[C@H](C)O2)[C@H](C)[C@@H](O[C@@H]2O[C@H](C)C[C@H](N(C)C)[C@H]2O)[C@](C)(O)C[C@@H](C)C(=O)[C@H](C)[C@@H](O)[C@]1(C)O
inactive: [1] | [2] | [3] | [13] | [5] | [6] | [15]

CN(C)c1ccc(Cc2ccc(N(C)C)cc2)cc1
active: [7] 12 µM | [8] 22.3 µM | [9] 25.2 µM
not listed: [6] | [10] | [11] | [12]
inactive: all other assays above

CC(=O)c1ccc2c(c1)[C@H](NC(=O)c1ccc(F)cc1)[C@@H](O)C(C)(C)O2
inactive: [1] | [2] | [3] | [13] | [4] | [5] | [14] | [15]

COCCOCCOCCOC
not listed: [7] | [8] | [13] | [15]
inactive: all other assays above

CCOc1cccc(-n2cc(C(=O)N3CCN(c4cc(C(=O)O)c5ccccc5c4)CC3)nc2-c2ccc(C)cc2)c1
active: [7] 43.8 µM | [8] 22.6 µM | [9] 16.6 µM
inactive: [1] | [2] | [3] | [4] | [5] | [6] | [14]

CCOC(=O)COc1ccc2c(c1)CC(NCC(O)c1cccc(Cl)c1)CC2 (centres undefined)
inactive: [1] | [2] | [3] | [4] | [5] | [14]
active: [9] 6.13 µM

CCCC(=O)OCC
not listed: [7] | [8] | [9] | [10] | [11] | [12]
inactive: all other assays above

Cc1ccc(N)cc1O
active: [7] 1.18 µM
not listed: [5] | [10] | [11] | [12]
inactive: all other assays above

Cc1[nH]cnc1C[C@H]1CCc2c(C)c3ccccc3n2C1=O
active: [7] 27.6 µM | [9] 13.8 µM
not listed: [5] | [8] | [10] | [11] | [12]
inactive: all other assays above

COC(=O)c1ccccc1O
not listed: [7] | [8] | [9] | [10] | [11] | [12]
inactive: all other assays above

CC(=O)OC[C@H]1O[C@@](COC(C)=O)(O[C@H]2O[C@H](COC(C)=O)[C@@H](OC(C)=O)[C@H](OC(C)=O)[C@H]2OC(C)=O)[C@@H](OC(C)=O)[C@@H]1OC(C)=O
inactive: [1] | [2] | [3] | [13] | [5] | [6] | [14]

CC1=CC(=O)CC(C)(C)C1
inactive: [1] | [2] | [3] | [13] | [4] | [5] | [6] | [15]

CNCc1ccc(NC(=O)c2c[nH]c3c2C(=O)CCC3)cc1
not listed: [7] | [8] | [9]
inactive: all other assays above

O=C(CCCCCCCCc1cccnc1)N1CCC(C=C(c2ccccc2)c2ccccc2)CC1
inactive: [1] | [2] | [3] | [13] | [4] | [5] | [14]
active: [7] 27.6 µM | [8] 5.13 µM | [9] 14.2 µM

CC[C@H]1CC[C@H](NCc2cc3c(cc2OC)[C@H]2C[C@H]2C(=O)N3C)[C@H](c2ccccc2)N1
active: [10] 9.25 µM | [11] 7.32 µM | [12] 8.66 µM
inactive: [1] | [2] | [3] | [4] | [5] | [6] | [14]

CCOCCO
inactive: [2] | [3] | [13] | [4] | [5] | [6] | [14] | [15]

CN(C)c1ccc(N=NS(=O)(=O)O)cc1
active: [7] 21.7 µM | [10] 28.5 µM | [11] 16.9 µM | [12] 20.5 µM
not listed: [1] | [2] | [9] | [15]
inactive: all other assays above

O=C1OC(=O)C2C3C=CC(C3)C12 (centres undefined)
inactive: [1] | [2] | [13] | [4] | [5] | [6] | [14] | [15]

CC(C)CC(C)(O)C#CC(C)(O)CC(C)C (centres undefined)
inactive: [6] | [14]
active: [10] 75 µM | [11] 60.1 µM | [12] 63.2 µM

Cn1cnc([N+](=O)[O-])c1Sc1ncnc2nc[nH]c12
active: [7] 30.4 µM | [8] 1.09 µM | [10] 3.25 µM | [11] 3.49 µM | [12] 3.28 µM
inactive: [2] | [13] | [5] | [6] | [14] | [15]

COC(=O)CC(=O)OC
inactive: [1] | [13] | [4] | [5] | [6] | [14] | [9] | [15]
